Most compounds without a hit are left out; they make up all but 2.1% or so of the library.
Gli-Sufu antag = Gli-Sufu pathway antagonism; inhibition, % at 5 µM; Sufu-KO-LIGHT fibroblasts, Gli luciferase reporter luminescence; 340,000 tested, 0.74% active; AID 588413;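 active = inhibition above about 55%, limit read from the data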
Env fusion inh = HIV envelope-mediated fusion inhibition | HeLa-JRFL Env/CEM21 cell fusion, luciferase | inhibition, % at 12.3 µM | 360,000 tested, 1.1% active;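 active = mean replicate inhibition score of at least 50 and every replicate individually at or above 50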
aDG glyco up = increases alpha dystroglycan glycosylation; Pro5-aDG cells, alpha-DG glycosylation AlphaScreen (IIH6); 0% Pro5, 100% B10-LARGE cell signal; activation, % at 10 µM; 360,000 tested, 0.22% active; AID 624168;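 active = activation of at least 8% versus controls, or a plate z-score of at least 8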;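 also: Pro5 are CHO cells carrying HIG-tagged alpha-DG that lacks glycosylation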
NR2F2 inh = NR2F2 (human) inhibition, primary screen; inhibition, % at 8.6 µM; HEK293T NGFI-A luciferase reporter, luminescence; 370,000 tested, 0.7% active;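 active = inhibition above a per-plate cutoff, mean inhibition of test wells between control levels plus 3 SD, cut at about 38% in these data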;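 also: cells cotransfected with COUP-TFII expression vector driving the NGFI-A reporter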
Target sequence (P24468 whole entry, looked up): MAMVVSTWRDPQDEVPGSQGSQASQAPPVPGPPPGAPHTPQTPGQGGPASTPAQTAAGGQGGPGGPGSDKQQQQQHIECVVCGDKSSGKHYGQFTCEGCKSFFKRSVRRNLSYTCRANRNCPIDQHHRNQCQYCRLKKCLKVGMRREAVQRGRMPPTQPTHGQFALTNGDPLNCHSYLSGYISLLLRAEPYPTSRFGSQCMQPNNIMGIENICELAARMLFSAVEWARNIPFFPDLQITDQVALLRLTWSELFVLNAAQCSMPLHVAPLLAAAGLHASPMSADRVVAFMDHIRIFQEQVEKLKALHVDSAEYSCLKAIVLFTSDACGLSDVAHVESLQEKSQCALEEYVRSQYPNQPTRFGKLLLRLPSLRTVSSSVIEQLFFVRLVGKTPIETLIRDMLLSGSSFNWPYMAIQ
GalR3 antag = blocks the human galanin receptor 3 | inhibition, % at 3 µM | HEK293 GalR3-CNG cAMP membrane potential fluorescence; galR3 body fused to GalR1 C-terminus | 360,000 tested, 0.44% active | O60755;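 active = inhibition above the screen-wide average plus 3 SD, cut at about 13% in these data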;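 also: forskolin and galanin both at EC90 stimulate the cells; cAMP rise reported by CNG channel membrane potential dye signal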
Target sequence (O60755 1-299 limits assumed): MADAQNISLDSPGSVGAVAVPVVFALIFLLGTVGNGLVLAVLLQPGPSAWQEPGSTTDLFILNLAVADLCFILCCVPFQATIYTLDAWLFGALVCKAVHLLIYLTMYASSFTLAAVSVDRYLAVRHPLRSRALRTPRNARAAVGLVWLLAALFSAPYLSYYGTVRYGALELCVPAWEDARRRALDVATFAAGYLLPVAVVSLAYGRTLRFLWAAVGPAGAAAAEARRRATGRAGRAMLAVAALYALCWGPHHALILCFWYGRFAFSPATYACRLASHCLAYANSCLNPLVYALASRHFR
Of the large screens only hits and unclear results are named; the others gave an inactive call; [ ] = remark or other dose.

CCCCCCCCNc1ncnc2[nH]ncc12	NR2F2 inh 38
C[C@H]1CN([C@@H](C)CO)C(=O)c2cc(NC(=O)NC3CCCCC3)ccc2O[C@H]1CN(C)C(=O)Nc1cccc2ccccc12	none (no result: Gli-Sufu antag, aDG glyco up, NR2F2 inh, GalR3 antag)
O=C(C[C@@H]1C[C@@H]2c3cc(NC(=O)C4CCOCC4)ccc3O[C@@H]2[C@H](CO)O1)NCc1ccccc1F	Env fusion inh 71[16.7 µM] (no result: Gli-Sufu antag, aDG glyco up, NR2F2 inh, GalR3 antag)
COc1ccccc1[C@@H]1C(c2ccc(F)cc2)=NN(c2ccccc2)[C@H]1C(=O)N1CCOC1=O	Env fusion inh 82
Clc1nc(CN2CCOCC2)nc2sc3c(c12)CCC3	none
CC(C)CC#Cc1ccc2c(c1)O[C@@H](CN(C)C(=O)Cc1ccccn1)[C@@H](C)CN([C@H](C)CO)S2(=O)=O	none (no result: Gli-Sufu antag, aDG glyco up, NR2F2 inh, GalR3 antag)
O=C(C[C@H]1C=C[C@H](NS(=O)(=O)c2cccc(F)c2)[C@@H](CO)O1)NCc1ccc2c(c1)OCO2	none (no result: Gli-Sufu antag, aDG glyco up, NR2F2 inh, GalR3 antag)
COc1nc(-c2ccccc2Cl)ccc1C#N	Env fusion inh 56
O=C(Cn1ncc2c(=O)oc3ccccc3c21)N1CCC(N2CCCCC2)CC1	Env fusion inh 74 (no result: GalR3 antag)
Cc1nc(SCC(=O)Nc2sccc2C(N)=O)c2c(C)c(C)sc2n1	none (no result: Gli-Sufu antag)
CC(C)CN(C(=O)COC(=O)C12CC3CC(CC(C3)C1)C2)c1c(N)n(Cc2ccccc2)c(=O)[nH]c1=O	Env fusion inh 70
CNC(=O)C[C@H]1CC[C@H]2[C@H](COc3ccc(NC(=O)Nc4ccccc4)cc3C(=O)N2C)O1	none (no result: Gli-Sufu antag, aDG glyco up, NR2F2 inh, GalR3 antag)
CN(Cc1ccc(OC(F)F)cc1)C(=O)c1ccccc1Sc1ccccc1C#N	Env fusion inh 56
C=CC[C@H](CC(=O)NCCO)C(=O)N[C@H](COC(=O)[C@@H](CC=C)Cc1ccc(F)cc1)Cc1ccccc1	Env fusion inh 59
COc1ccc(OC)c(-c2cc(C3CCN(c4cc(Cl)nc(N)n4)CC3)[nH]n2)c1	Env fusion inh 63
CC(C)CN(C(=O)C(c1ccccc1)c1ccccc1)c1c(N)n(CC(C)C)c(=O)[nH]c1=O	Env fusion inh 79
O=C(C[C@@H]1CC[C@H]2[C@@H](COC[C@H](O)CN2C(=O)Nc2ccc(Cl)c(Cl)c2)O1)NCc1ccncc1	none (no result: Gli-Sufu antag, aDG glyco up, NR2F2 inh, GalR3 antag)
C[C@@H]1CN([C@H](C)CO)C(=O)c2cc(NS(=O)(=O)c3ccccc3)ccc2O[C@@H](C)CCCCO[C@@H]1CN(C)CC1CC1	none (no result: Gli-Sufu antag, aDG glyco up, NR2F2 inh, GalR3 antag)
CC(=O)N1CCN(S(=O)(=O)c2ccc(C)cc2)C1c1ccc(N(C)C)cc1 (stereo not given)	none
O=C(C[C@H]1CC[C@H]2[C@@H](COC[C@H](O)CN2CCC(F)(F)F)O1)NCc1ccc(Oc2ccccc2)cc1	Env fusion inh 56[16.7 µM] (no result: Gli-Sufu antag, aDG glyco up, NR2F2 inh, GalR3 antag)
COc1ccc(N(CC(=O)Nc2ccc(C)cc2)S(=O)(=O)c2c(C)noc2C)cc1	none
COc1cc(/C=N/NS(=O)(=O)c2ccc(C)cc2)ccc1OCc1ccc(C(=O)O)cc1	Env fusion inh 72
c1ccc(Nc2nc(N3CCCC3)nc(N3CCOCC3)n2)cc1	Env fusion inh 61
CC(C)CC#Cc1ccc2c(c1)O[C@@H](CN(C)C(=O)Nc1ccccc1)[C@H](C)CN([C@H](C)CO)S2(=O)=O	none (no result: Gli-Sufu antag, aDG glyco up, NR2F2 inh, GalR3 antag)
C=CC[C@H](CC(=O)NCCO)C(=O)N[C@@H](COC(=O)[C@@H](CC=C)Cc1ccc(F)cc1)Cc1ccccc1	Env fusion inh 79
C[C@H](CO)N1C[C@H](C)[C@@H](CN(C)Cc2cncnc2)Oc2ncc(C#CC3CCCCC3)cc2C1=O	none (no result: Gli-Sufu antag, aDG glyco up, NR2F2 inh, GalR3 antag)
CCNC(=S)N/N=C(\C)c1ccc(N2CCOCC2)cc1	none
Clc1ccccc1CN(Cc1ccccc1)C(c1cccs1)c1nnnn1C1CCCC1 (stereo not given)	Env fusion inh 83
O=C(N[C@H]1CC[C@H](CCn2cc(-c3ccccn3)nn2)O[C@@H]1CO)c1ccncc1	none (no result: Gli-Sufu antag, aDG glyco up, NR2F2 inh, GalR3 antag)
S=C(NCc1ccc(Cl)cc1)Nc1ccccc1	none
O=C(Nc1ccccc1Cl)c1ccccc1CC(O)(c1ccccc1)c1ccccc1	Env fusion inh 93 (no result: Gli-Sufu antag)
C[C@H](CO)N1C[C@H](C)[C@H](CN(C)C(=O)C2CCCCC2)Oc2cc(-c3ccccc3)ccc2S1(=O)=O	none (no result: Gli-Sufu antag, aDG glyco up, NR2F2 inh, GalR3 antag)
O=c1c2ccccc2nc(/C=C/c2ccc([N+](=O)[O-])cc2)n1CCCO	none (no result: Env fusion inh)
O=C(C[C@@H]1C[C@H]2c3cc(NC(=O)C4CCOCC4)ccc3O[C@H]2[C@H](CO)O1)NCc1ccccc1F	Env fusion inh 87[16.7 µM] (no result: Gli-Sufu antag, aDG glyco up, NR2F2 inh, GalR3 antag)
C[C@@H]1CN([C@H](C)CO)C(=O)c2cccc(NS(=O)(=O)c3ccc(F)cc3)c2O[C@H]1CN(C)C(=O)Nc1ccc2c(c1)OCO2	none (no result: Gli-Sufu antag, aDG glyco up, NR2F2 inh, GalR3 antag)
CCCNC(=O)Nc1ccc2c(c1)C(=O)N(C)[C@H]1CC[C@@H](CC(=O)NCC3CCCCC3)O[C@H]1CO2	none (no result: Gli-Sufu antag, aDG glyco up, NR2F2 inh, GalR3 antag)
C[C@@H]1CN([C@H](C)CO)C(=O)c2cc(NC(=O)Cc3ccccc3)ccc2O[C@@H](C)CCCCO[C@H]1CN(C)Cc1ccc(C(F)(F)F)cc1	Env fusion inh 73[16.7 µM] (no result: Gli-Sufu antag, aDG glyco up, NR2F2 inh, GalR3 antag)
O=C1OC(CN(Cc2ccccc2)Cc2ccccc2)CN1N=Cc1ccc([N+](=O)[O-])o1 (stereo not given)	Env fusion inh 83
CC(C)C#Cc1cnc2c(c1)C(=O)N([C@H](C)CO)C[C@H](C)[C@@H](CN(C)C(=O)Cc1ccncc1)O2	none (no result: Gli-Sufu antag, aDG glyco up, NR2F2 inh, GalR3 antag)
O=C(C[C@H]1CC[C@H]2[C@@H](COC[C@H](O)CN2C(=O)Nc2ccc(Cl)c(Cl)c2)O1)NCc1ccncc1	Env fusion inh 70[16.7 µM] (no result: Gli-Sufu antag, aDG glyco up, NR2F2 inh, GalR3 antag)
COc1ccc(S(=O)(=O)NNC(=O)C2Cc3c(ccc4ccccc34)O2)cc1 (stereo not given)	Env fusion inh 85
COc1ccc(-c2cnc3c(c2)C(=O)N([C@@H](C)CO)C[C@@H](C)[C@H](CN(C)C(=O)Cc2ccccc2)O3)cc1	none (no result: Gli-Sufu antag, aDG glyco up, NR2F2 inh, GalR3 antag)
O=C(c1cc(Cl)ccc1Cl)N1CCN(c2ccccn2)CC1	none (no result: Env fusion inh)
Cc1nn(Cc2ccc(Cl)cc2)c(C)c1NC(=O)c1noc2c1CCCCC2	none (no result: Env fusion inh, NR2F2 inh, GalR3 antag)
Clc1ccc(-c2nc3c4ccccc4ccn3c2Cc2ccsc2)cc1	Env fusion inh 65 (no result: Gli-Sufu antag)
Cc1ccc(N(C(=O)CCl)C(C(=O)NC2CCCCC2)c2cccnc2)cc1C (stereo not given)	Gli-Sufu antag 93 (no result: Env fusion inh, aDG glyco up)
COc1ccc(-c2cc(C(F)(F)F)nc(S(=O)(=O)CCCC(=O)Nc3cccnc3Cl)n2)cc1OC	GalR3 antag 17
CCCNC(=O)C[C@H]1CC[C@@H]2[C@@H](COc3ccc(NC(=O)c4cccc(C(F)(F)F)c4)cc3C(=O)N2C)O1	Env fusion inh 65[16.7 µM] (no result: Gli-Sufu antag, aDG glyco up, NR2F2 inh, GalR3 antag)
CN1C(=O)c2cc(NC(=O)c3cccc(Cl)c3)ccc2OC[C@H]2O[C@@H](CC(=O)NC3CCCCC3)CC[C@H]21	Env fusion inh 56[16.7 µM] (no result: Gli-Sufu antag, aDG glyco up, NR2F2 inh, GalR3 antag)
COc1ccc(-c2coc3c(C(=O)NCCc4ccccc4)cccc23)c(C)c1	Env fusion inh 55 (no result: Gli-Sufu antag)
C[C@@H]1CCCCO[C@@H](CN(C)Cc2ccc(C(F)(F)F)cc2)[C@H](C)CN([C@H](C)CO)C(=O)c2cc(NC(=O)Cc3ccccc3)ccc2O1	none (no result: Gli-Sufu antag, aDG glyco up, NR2F2 inh, GalR3 antag)

Source: PubChem BioAssay
